{
  "source": "PubChem BioAssay (Tox21)",
  "note": "“And” between values parts separate entries of the source, which are not always exact repeats. Equal values may be shown once. Records with an inconclusive call do not appear. A call without a number means that no potency is given here. Some compounds were tested as several samples or in several runs, with calls that do not always agree. The source made the active and inactive calls. Calls follow the shape of the dose curve; as a rule, active = well fitted cell-killing curve with a large enough effect in the repeat runs; inconclusive = weak or mixed curves; inactive = flat fitted curve, though single readings scatter. Potency is read from the fitted curve at half-maximal effect.",
  "data": [
    {"test": "qHTS RealTime-Glo MT Cell Viability Assay in HepG2 cells - 32 hour (AID 1224877); also: nearly all actives have a fitted effect of over 55% in size", "conditions": "RealTime-Glo luminescence; series mostly up to 76.8 µM", "text": "U.S. Tox21 Program National Center for Advancing Translational Sciences [NCATS] NIH Chemical Genomics Center [NCGC] U.S. Environmental Protection Agency [EPA] National Institutes of Environmental Health Sciences [NIEHS] National Toxicology Program [NTP] U.S. Food and Drug Administration [FDA] Tox21 Assay Overview: Measure of cell viability is critical in the cell-base assay. Analysis of cell viability is necessary for the characterization of cell responses to cytotoxic drugs and environmental stress. A RealTime-Glo MT Cell Viability Assay to monitor cell viability in real time of continues cell culture during 40 hours of compound treatment was used to screen Tox21 10K library compounds in HepG2 cells. The RealTime-Glo MT Cell Viability Assay is a nonlytic, homogeneous, bioluminescent method to measure cell viability in real time using a simple, plate-based method. The assay involves adding NanoLuc luciferase and a cell-permeant prosubstrate to cells in culture. Viable cells reduce the proprietary prosubstrate to generate a substrate for NanoLuc luciferase. This substrate diffuses from cells into the surrounding culture medium, where it is rapidly used by the NanoLuc Enzyme to produce a luminescent signal. The signal correlates with the number of viable cells, making the assay well suited for cytotoxicity studies.\nTox21 Assay Protocol Summary: The mixture of HepG2 cell suspension and reagents were dispensed at 600cells/6 ul/well in 1536-well tissue culture treated black solid bottom plates using a Multidrop dispenser. After the assay plates were incubated at a 37 C/5% CO2 incubator for 5 hours, 23 nL of compounds dissolved in DMSO, positive and negative controls was transferred to the assay plate by a pintool work station. The plates were incubated at 37 C for 40 hours. The luminescence intensity were measured at 0h, 8h, 16h, 24h, 32h and 40h time points using ViewLux plate reader during compound treatment.", "values": [
      {"molecule": "Oc1ccc2[nH]cc(CCCCN3CC=C(c4ccccc4)CC3)c2c1", "Potency": "inactive"},
      {"molecule": "Brc1cccc(-c2ccccc2)c1", "Potency": "inactive"},
      {"molecule": "Nc1nc(N)c(N)c(N)n1", "Potency": "inactive"},
      {"molecule": "C[C@H]1[C@H](c2ccc(Cl)cc2)SC(=O)N1C(=O)NC1CCCCC1", "Potency": "inactive"},
      {"molecule": "C[C@]12CC[C@H]3[C@@H](CCC4=CC(=O)CC[C@@H]43)[C@@H]1CC[C@@H]2OC(=O)CCc1ccco1", "Potency": "inactive"},
      {"molecule": "[Cl][Hg][c]1ccccc1", "Potency": "2750 nM (active)"},
      {"molecule": "CCC[CH2][Sn]([CH2]CCC)([O]C(C)=O)[O]C(C)=O", "Potency": "221 nM (active)"},
      {"molecule": "CCN(CC)CCN1C(=O)CN=C(c2ccccc2F)c2cc(Cl)ccc21", "Potency": "inactive"},
      {"molecule": "CC1(C)[C@H](/C=C2\\CCSC2=O)[C@@H]1C(=O)OCc1coc(Cc2ccccc2)c1", "Potency": "inactive"},
      {"molecule": "CN", "Potency": "inactive"},
      {"molecule": "NC1CCC(CC2CCC(N)CC2)CC1", "note": "(stereo not given)", "Potency": "inactive"},
      {"molecule": "CNC(C)(C)Cc1ccccc1", "Potency": "inactive"},
      {"molecule": "[F][Sn]([c]1ccccc1)([c]1ccccc1)[c]1ccccc1", "Potency": "347 nM (active)"},
      {"molecule": "CCCCCCCc1ccc(O)cc1", "Potency": "inactive"},
      {"molecule": "O.O.O.O.O.O.O.O=S(=O)([O-])[O-].[Co+2]", "Potency": "inactive"},
      {"molecule": "C[C@@H]1CC2=CC(=O)CC[C@@H]2[C@H]2CC[C@@]3(C)[C@@H](CC[C@]3(C)O)[C@@H]21", "Potency": "inactive"},
      {"molecule": "COCCC#N", "Potency": "inactive"},
      {"molecule": "CNN", "Potency": "inactive"},
      {"molecule": "CC(Cc1ccc(OCC(=O)O)cc1)NCC(O)c1csc(C(F)(F)F)n1", "note": "(stereo not given)", "Potency": "inactive"},
      {"molecule": "CC(Cc1ccc2c(c1)OCO2)NO", "note": "(stereo not given)", "Potency": "inactive"},
      {"molecule": "Brc1ccc(Oc2ccc(Br)cc2Br)c(Br)c1", "Potency": "inactive"},
      {"molecule": "COP(=S)(OC)Oc1ccc([N+](=O)[O-])c(C)c1", "Potency": "inactive"},
      {"molecule": "Cc1ccccc1OP(=O)(Oc1ccccc1C)Oc1ccccc1C", "Potency": "inactive"},
      {"molecule": "CC(=O)[O-].CC(=O)[O-].[Co+2]", "Potency": "inactive"},
      {"molecule": "C=Cc1cccc(CCl)c1", "Potency": "inactive"},
      {"molecule": "CCN(CC)Cc1nccn1-c1ccc([N+](=O)[O-])cc1C(=O)c1ccccc1Cl", "Potency": "inactive"},
      {"molecule": "CCC(OC(C)=O)C(CC(C)NC)(c1ccccc1)c1ccccc1", "note": "(stereo not given)", "Potency": "62200 nM (active)"},
      {"molecule": "Fc1ccc(C(OCCN2CCN(CCCc3ccccc3)CC2)c2ccc(F)cc2)cc1", "Potency": "23900 nM (active)"},
      {"molecule": "CCCCON=O", "Potency": "inactive"},
      {"molecule": "CCC(C)c1cccc(C(C)CC)c1O", "note": "(stereo not given)", "Potency": "inactive"},
      {"molecule": "O=[N+]([O-])c1ccccc1-c1ccccc1", "Potency": "inactive"},
      {"molecule": "O=S1OCC2C(CO1)C1(Cl)C(Cl)=C(Cl)C2(Cl)C1(Cl)Cl", "note": "(stereo not given)", "Potency": "inactive and 54.9 µM (active)"},
      {"molecule": "CCC1COC(Cn2cncn2)(c2ccc(Cl)cc2Cl)O1", "note": "(stereo not given)", "Potency": "inactive"},
      {"molecule": "CC(Cl)CCl", "note": "(stereo not given)", "Potency": "inactive"},
      {"molecule": "O=Cc1ccccc1", "Potency": "inactive"},
      {"molecule": "O=S(=O)(NS(=O)(=O)C(F)(F)F)C(F)(F)F", "Potency": "inactive"},
      {"molecule": "C#CCO", "Potency": "inactive"},
      {"molecule": "CC(=O)O.CC(=O)O.CC(=O)O.CC(=O)O.CC(=O)O.CC(=O)O.CC(=O)O.O.O.[Cr].[Cr].[Cr]", "Potency": "inactive"},
      {"molecule": "CN1CCc2cc3c(cc2C1O)OCO3", "note": "(stereo not given)", "Potency": "inactive"},
      {"molecule": "O=C(Nc1ccc(F)cc1F)c1cccnc1Oc1cccc(C(F)(F)F)c1", "Potency": "inactive"}
    ]}
  ]
}
